The values below come from PubChem BioAssay AID2685 (National Center for Advancing Translational Sciences (NCATS), 2010).

The whole screen tested about 320,000 compounds, of which about 2,100 (0.66%) were called active. Roughly 53% stayed inconclusive and do not appear here. The call rests on the fitted dose curve; in most records, active means well fitted inhibition curve with a large enough effect in the signal ratio, with a control signal flat (not every such curve was filed as active); inconclusive means small, poorly fitted or top-dose-only effect, or effect the other way, or a change in a side signal; inactive means flat fitted curve, though single readings scatter; the % refers to the signal ratio. The sample as a whole holds a higher share of actives than the screen did.
Potency means the concentration at half of the fitted maximal effect.

The experiment in a line: qHTS Assay for Lipid Storage Modulators in Drosophila S3 Cells.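 On cell number change: cells counted by Cell Tracker Red CMTPX staining in the red channel.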 On lipid storage change, negative = inhibition: on the % scale 0 is the no-effect control and ±100 the full control effect. Conditions: BODIPY lipid droplet fluorescence, 18-24 h, cells fed with added oleic acid; cell number change: measured here: cell count max response; series mostly up to 46.1 µM; lipid storage change, negative = inhibition: at the top concentration. In short, it runs like this:
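Laser-scanning cytometry quantifies lipid droplet accumulation (500–530 nm total intensity; droplet/cell object ratio) in oleic acid-fed (400 uM added) Drosophila S3 cells treated with a concentration series. 20 uM Triacsin C defined 100% inhibition.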
For the compound `CCOc1cccc(OCCCCN2CCCCC2)c1`, the “lipid storage change, negative = inhibition” value was 10.3% (inactive) and the cell number change is -2.06%.

For the compound `COc1ccc(-c2ccc3c(c2)S(=O)(=O)c2cccc(C(=O)O)c2C3=O)cc1OC`, the “lipid storage change, negative = inhibition” value was 0.601% (inactive) and the cell number change was 0.722%.

Regarding `CCOc1ccc(NC(=O)CN(C)C(=O)COc2cccc3c2OC(C)(C)C3)cc1OCC`, the “lipid storage change, negative = inhibition” value is 0.121% (inactive) and the cell number change was determined as -24.3%. As to `C=CCn1c(CCNC(=O)c2ccc(Cl)c(Cl)c2)nnc1SCCOc1ccc(OC)cc1`, the “lipid storage change, negative = inhibition” value is 2.78% (inactive) and the cell number change was -3.68%. For `COc1ccc(C2=NS(=O)(=O)N(C)C(C(=O)Nc3ccc(C(C)=O)cc3)=C2)cc1OC`, in that order: 0.308% (inactive) and 3.67%. For `COCCCN(C(=O)c1ccccc1)c1nc(-c2ccc(OC)cc2)cs1`, the Potency was 9.2 µM (active) and the cell number change is 5.82%.

For the compound `Cn1c(N2CCOCC2)c(/C=N/OC(=O)c2cccnc2Cl)c2ccccc21`, the outcome was inactive.

As to `Cc1ccccc1CSCCNC(=O)CSCc1ccc([N+](=O)[O-])cc1`, the “lipid storage change, negative = inhibition” value is 13% (inactive) and the cell number change was -11.7%. For `CC1Cc2ccccc2N1C(=O)COC(=O)C1=COCCO1` (stereo not drawn), the “lipid storage change, negative = inhibition” value is 8.97% (inactive) and the cell number change is -1.1%.

With `CC1CN(C/C(=N\O)C23CC4CC(CC(C4)C2)C3)CC(C)O1` (stereo not drawn), the outcome was inactive and the cell number change worked out at -15.5%. In the case of `COc1ccccc1NC(=S)NCc1ccc(F)cc1`, the Potency was 11.6 µM (active) and the cell number change was determined as -1.4%. Turning to `COC(=O)C1=C(NC(=O)C2CCCCC2)CCS1`, the “lipid storage change, negative = inhibition” value was 1.08% (inactive) and the cell number change is -10%. Turning to `NC(=O)C(c1ccc(Cl)cc1)c1ncc(C(F)(F)F)cc1Cl` (stereo not drawn), the “lipid storage change, negative = inhibition” value is 20.1% (inactive) and the cell number change is 6.15%. With `O=C(CC1C(=O)NCCN1Cc1cccc(F)c1)NC1CCCCC1` (stereo not drawn), the result was inactive and the cell number change worked out at 13.2%. In the case of `COCCSc1nc(N)c(NC(=O)c2ccco2)c(=O)[nH]1`, the “lipid storage change, negative = inhibition” value was -9.67% (inactive) and the cell number change came out at -16.8%.

As to `O=C(Nc1cccc(C(F)(F)F)c1)c1cccnc1NCCO`, the Potency is 9.2 µM (active) and the cell number change was 17.5%. `CCOc1c([N+](=O)[O-])cc2c(C)c(C(=O)N3CCN(C)CC3)oc2c1OCC`: the “lipid storage change, negative = inhibition” value was 15.5% (inactive) and the cell number change came out at -1.04%. For `O=C(NCCCN1CCCCC1)C1CCCN(c2ncnc3c2nc2n3CCCCC2)C1` (stereo not drawn), the Potency was 29.1 µM (active) and the cell number change was -4.96%. On to `COc1ccc(C(=O)NCC(=O)NCCc2c[nH]c3ccccc23)cc1OC`, for which the compound was called inactive and the cell number change is 7.36%. As for `COc1ccccc1N(CCC#N)C(=O)CSc1nc(-c2ccccc2)cn1N`, the “lipid storage change, negative = inhibition” value was 21.1% (inactive) and the cell number change was -6.12%.

Consider `Cc1ccnc(NC(=O)CCC(=O)N(CC(=O)NC(C)(C)C)c2ccc3c(c2)OCCO3)c1`, for which the “lipid storage change, negative = inhibition” value was -7.53% (inactive) and the cell number change came out at 5.82%.

Turning to `Cc1cc(C)cc(NC(=O)N2CCCC2C(=O)NCc2ccco2)c1` (stereo not drawn), the “lipid storage change, negative = inhibition” value was 17.2% (inactive) and the cell number change was 4.2%. Take `Cc1cc(NC(=O)COc2ccc3oc4ccccc4c3c2)no1`: the “lipid storage change, negative = inhibition” value is 15.7% (inactive) and the cell number change is -12.8%. On to `COc1ccc(NC(=O)CCNS(=O)(=O)c2cc(Br)cnc2N)c(OC)c1`, for which the “lipid storage change, negative = inhibition” value was -15% (inactive). As to `COc1cccc(C2/C(=C(\O)c3ccc4c(c3)OCCO4)C(=O)C(=O)N2CCN(C)C)c1` (stereo not drawn), the “lipid storage change, negative = inhibition” value was 10.2% (inactive) and the cell number change was determined as -19.5%. As for `CCn1cc(CNC(=O)/C=C/c2ccc([N+](=O)[O-])cc2)cn1`, the result was inactive and the cell number change came out at -8.84%.

Consider `CC1CC(C)CN(S(=O)(=O)c2ccc3c(c2)C(C)(C)C(=O)N3C)C1` (stereo not drawn), for which the outcome was inactive and the cell number change is 26.4%. As to `Cc1ccc(SC(C)C(=O)Nc2c(C)n(C)n(-c3ccccc3)c2=O)cc1` (stereo not drawn), the compound was called inactive.

`CCN1CCN(Cc2ccc(NC(=O)c3ccc(C)c(NC(=O)c4ccnnc4)c3)cc2C(F)(F)F)CC1`: the compound was classed as inactive. In the case of `Fc1ccc(C2c3[nH]c4ccccc4c3CCN2Cc2cccn2-c2ncccn2)cc1` (stereo not drawn), the “lipid storage change, negative = inhibition” value is -15.7% (inactive) and the cell number change was 1.18%. For `CC(C)OP(=O)(OC(C)C)C(Nc1ccccc1)c1ccc2c(c1)OCO2` (stereo not drawn), the “lipid storage change, negative = inhibition” value is -18.8% (inactive) and the cell number change stood at -17%.

For `Cc1c(/C=N/N=C2\CCC3C4CCc5cc(O)ccc5C4CCC23C)cnn1C` (stereo not drawn), the compound was called inactive and the cell number change was 13.3%. Turning to `COC(=O)c1cc(CNC(=O)c2sccc2-c2ccccc2)ccc1OC`, the “lipid storage change, negative = inhibition” value was -18.3% (inactive) and the cell number change was determined as -10.7%. For `CCc1ccc(NC(=S)N(CCN2CCOCC2)Cc2ccccc2F)cc1`, the “lipid storage change, negative = inhibition” value is 5.57% (inactive) and the cell number change is 13.9%.

For the compound `O=C(COC(=O)/C=C/c1cccc(F)c1)Nc1ncccn1`, the “lipid storage change, negative = inhibition” value is -1.2% (inactive) and the cell number change is -0.367%. Turning to `O=C(C/C=N/OCc1ccc(Cl)cc1Cl)c1ccc(Cl)cc1`, the “lipid storage change, negative = inhibition” value was -12% (inactive) and the cell number change worked out at 4.16%. On to `COc1cccc2cc(C(=O)NCCc3ccccc3)c(=O)oc12`, for which the compound was called inactive and the cell number change was 4.66%.

With `COc1ccccc1C(=O)Nc1cccc(N(C)S(C)(=O)=O)c1`, the “lipid storage change, negative = inhibition” value is 8.7% (inactive) and the cell number change is -2.55%. As to `O=C(CN1C(=O)/C(=C\c2cccs2)SC1=S)Nc1cccc(C(=O)O)c1`, the outcome was inactive and the cell number change was 24%.

`O=C1CC(c2ccco2)CC(O)=C1C=Nc1cc(Cl)ccc1Cl` (stereo not drawn): the “lipid storage change, negative = inhibition” value was 3.89% (inactive) and the cell number change was 10.5%. With `CC1CCC(NCCNC(=O)c2ccco2)CC1` (stereo not drawn), the Potency is 0.82 µM (active) and the cell number change was 15.3%. `Cc1nc2c(-c3ccccc3)cnn2c(N2CCOCC2)c1C`: the Potency is 2.91 µM (active) and the cell number change was -16.7%. `CCCS(=O)(=O)c1nc(S(=O)(=O)c2ccc(C)cc2)c(N2CCC(C)CC2)s1`: the “lipid storage change, negative = inhibition” value is -12.9% (inactive). On to `COc1ccc(CCNc2ncnc3sc(C)cc23)cc1OC`, for which the Potency was 4.11 µM (active) and the cell number change is -27%. `O=C(NCc1ccco1)C1CCCN1C(=O)Nc1ccc(Br)cc1` (stereo not drawn): the Potency is 7.31 µM (active) and the cell number change came out at 13.3%. For the compound `CN(Cc1cccc(Cl)c1)C(=O)C1CSC2(C)CCC(=O)N12` (stereo not drawn), the “lipid storage change, negative = inhibition” value was -14.7% (inactive) and the cell number change is 2.85%.

In the case of `Cc1ccc(CS(=O)(=O)c2ncc(Cl)c(C(=O)Nc3ccc(OC(F)F)cc3)n2)cc1`, the Potency was 1.16 µM (active).
